From PubChem BioAssay (EPA / NIEHS) come the findings set out here.

Broadly, the AC50 is the concentration giving half of the maximal activity seen.

SMILES strings stand for the structures. Values joined by “and” are separate entries in the source; they are usually repeats but may differ in a detail not shown here. Identical values can stand only once. Active and inactive are the calls of the source. The calls were made as follows: active = hit-call score of the fitted dose curve at least 0.9, where 1 is the maximum; inactive = score below 0.9.

Read-out in the test: Collagen IV, COL4A1 (gene 1282)
As to the kind of experiment: BSK_MyoF_CollagenIV: BioMAP Diversity Plus: MyoF Assay for Collagen IV Biomarker Activity (AID 2284247). The conditions noted are these: primary human lung fibroblasts. On the procedure: BSK_MyoF is a cell-based, multiplexed-readout assay that uses lung fibroblasts, […], with measurements taken at 24 hours after chemical dosing in a microplate: 96-well plate.BSK_MyoF_CollagenIV is an assay component measured in the BSK_MyoF assay. It measures Collagen IV antibody related to regulation of gene expression using ELISA technology.Data from the assay component BSK_MyoF_CollagenIV was analyzed at the endpoint, BSK_MyoF_CollagenIV, in the positive analysis fitting direction relative to DMSO as the negative control and baseline of activity. Using a type of binding reporter, gain or loss-of-signal activity can be used to understand protein changes. To generalize the intended target to other relatable targets, this assay endpoint is annotated to the 'cell adhesion molecules' intended target family, where the subfamily is 'collagen'.
The levels of cell surface (or secreted, indicated by the prefix "s") biomarker endpoints were measured by ELISA. Overt cytotoxicity to cells in confluent adherent cultures (all systems other than the BT system) was assessed by measuring total protein levels using sulforhodamine B (SRB) staining in parallel cultures at the time of biomarker measurements, indicated as SRB endpoints. For proliferation assays for adherent cell types, individual cell types are cultured at sub-confluence and relative cell numbers quantified by SRB staining at time points optimized for each system (48 h: 3C and CASM3C systems; 72 h: BT and HDF3CGF systems; 96 h: SAg system). SRB was performed by staining cells with 0.1% SRB after fixation with 10% TCA and reading wells at 560 nm.Viability and proliferation of PBMC (T cells) was quantified by Alamar Blue reduction for the SAg and BT systems. For PBMC viability (referred to as PBMC Cytotoxicity within the assay endpoint names), cells were plated (75,000/well in a 96-well plate) and then chemical samples added for 1 h before addition of activators, SEB and TSST-1 (20 ng/mL final concentration each). Cells were incubated for 90 h. Then, Alamar Blue (20 uL/well) (Invitrogen, Cat DAL1100) was added for 6 h, and the plates were read with a fluorescence microplate reader at 546/580 nm (excitation/emission). For PBMC proliferation, cells were plated and activated as above but incubated for only 16 h prior to addition of Alamar Blue. Plates were read after 6 h.
As for `COP(=S)(OC)Oc1ccc(S(=O)(=O)N(C)C)cc1`, the outcome was inactive.
Still for that read-out and setting: the result for `O=[N+]([O-])c1ccc2c3c(cccc13)CC2` reads “inactive”; that for `COP(=S)(OC)Oc1ccc(Sc2ccc(OP(=S)(OC)OC)cc2)cc1`, “inactive”; that for `CCOP(=S)(OCC)SCCS(=O)(=O)CC`, “inactive”.
Still for that read-out and setting: the result for `CCNc1nc(NC(C)(C)C)nc(SC)n1` reads “inactive”; that for `CCOP(=S)(OCC)Oc1ccc(S(C)=O)cc1` (stereo unspecified), “inactive”.
For `BrCCBr`, the outcome was inactive.
Still for that read-out and setting: the result for `NC(=S)Nc1ccccc1` reads “inactive”; that for `O=C(OC1CCCCC1)c1ccccc1C(=O)OC1CCCCC1`, “inactive”.
Still for that read-out and setting: the result for `Nc1ccc(-c2ccc(N)c(Cl)c2)cc1Cl` reads “inactive”.
Turning to `COP(=S)(OC)Oc1c(Cl)cc(C)cc1Cl`, the result was inactive.
`O=C(O)C(F)(F)C(F)(F)C(F)(F)C(F)(F)C(F)(F)C(F)(F)F`: the result was inactive.
Regarding `Nc1ncc([N+](=O)[O-])s1`, the outcome was inactive.
With `Nc1cccc2ccccc12`, the outcome was inactive.
The same measure, in the same setting: under `O=Cc1cccc(Oc2ccccc2)c1` stands “inactive”; under `O=S(=O)(c1ccc(Cl)cc1)c1ccc(Cl)cc1`, “inactive”.
For the molecule `O=C(O)C(F)(F)C(F)(F)C(F)(F)C(F)(F)C(F)(F)C(F)(F)C(F)(F)C(F)(F)C(F)(F)C(F)(F)F`, the AC50 is 816 nM (active) and 843 nM (active).
Take `CCOC(=O)/C=C(C)/C=C/C[C@@H](C)CCCC(C)C`: the concentration at half-maximal activity (AC50) was 7.11 µM (active).
As to `COC[C@H](C)N(C(=O)CCl)c1c(C)csc1C`, the outcome was inactive.
With `CCSC(C)CC1CC(=O)C(C(CC)=NOC/C=C/Cl)=C(O)C1` (stereo unspecified), the outcome was inactive.
Take `COc1cc(OC)nc(NC(=O)NS(=O)(=O)c2ncccc2C(=O)N(C)C)n1`: the result was inactive.
In the case of `ClC(Cl)=C(Cl)C(Cl)=C(Cl)Cl`, the outcome was inactive.
Same read-out and setting: under `CC(C)CCCCCCOC(=O)c1ccccc1C(=O)OCCCCCCC(C)C` stands “inactive”.
For the molecule `OCc1ccco1`, the result was inactive.
Turning to `CCCCCCCCC(=O)NCc1ccc(O)c(OC)c1`, the result was inactive.
Take `CC1(C)Cc2cccc(O)c2O1`: the result was inactive.
In the case of `CC(=O)C(Cl)C(=O)N(C)C` (stereo unspecified), the result was inactive.
As for `Oc1c(I)cc(I)cc1I`, the AC50 was 4.34 µM (active).
`C(=NC1CCCCC1)=NC1CCCCC1`: the AC50 is 12.4 µM (active).
As to `CC(C)c1ccc(CO)cc1`, the outcome was inactive.
Regarding `COP(=S)(OC)Oc1cc(Cl)c(Cl)cc1Cl`, the outcome was inactive.
Still for that read-out and setting: under `ClC1=C(Cl)[C@]2(Cl)[C@H]3[C@H]([C@H]4C=C[C@H]3C4)[C@@]1(Cl)C2(Cl)Cl` stands “inactive”.
Turning to `CCCCC(CC)CO[N+](=O)[O-]` (stereo unspecified), the result was inactive.
For the molecule `O=C(O)CCC(F)(C(F)(F)F)C(F)(F)F`, the outcome was inactive.
Regarding `Oc1ccc(-c2ccccc2)cc1`, the outcome was inactive.
Same read-out and setting: the result for `COC(=O)c1sccc1S(=O)(=O)NC(=O)Nc1nc(C)nc(OC)n1` reads “inactive”.
